The OligoGym collection

What follows are sequences tested against C3orf64 (assay: pooled miR-30 sensor sort-seq; sequence = guide strand). Details: shRNA.
Further: reference of the scale not given here.

Sequence	sensor-assay potency score (higher = more potent)
TTCATCTTCACAGTTGTACAGT	0.304
TATAGGTCTGAAGTTGAGCTGA	0.14
TTAGCATCTTCTATAGGTCTGA	0.396
TATAACATGGTCCTATAGCTTG	-1.11
TATAGCTTTGTAGCTCAGCAAA	-1.7
TAGAAGACTGTTCCAATCCTTT	-0.485
TAACATGTTGTAATTCTTCTTA	0.391

The sequences below were run against C4orf27 in the same assay as above. Details: shRNA.

Sequence	sensor-assay potency score (higher = more potent)
TTCATCATTAGCAAACTGCACA	-0.513
TATGTTCTCTTGACTTCTGTTT	-0.298
TTATACAATTTTTCTTTGCTTC	-0.21
TAATGGTCTGGAACTCAGGAGG	-0.721
TTATCTACTGGAACAACCAAGC	-0.86
TTCTTTTCGAAGGTCACTGGAG	-0.538
TCTACTGGAACAACCAAGCCTG	-0.00895
TATAATGATTTTCTACTTCTTT	-0.484
TTAGTCTCTCCTCATCACTTGC	-0.932
TATTTCTCTAAGTTTTTTCGTC	-0.0754
TTTATCTACTGGAACAACCAAG	-0.789
TTCTCTTGAGGTCAGCATCTGT	-0.164

These sequences were tested against C4orf45 in the same assay as above. Details: shRNA.

Sequence	sensor-assay potency score (higher = more potent)
TATTTTGCTGGCAAGCTTCTAT	-0.0491
TTATACTGTGGTATTCTCCAAC	-0.109
ATAAATATCTGAGATCTCCAGT	0.467
TTAGGTGGTTTGGAAGCTCTTG	-0.244
TTTTTCTAACGCCAGATGCTGT	-0.936
TTCCTTTTTTGGTAGCTTCGGC	-0.246
TCTCTGATCAGTGTCCTCGAAA	-0.979
TTTTGGTAGCTTCGGCAGCTTA	-1.74
TTATGTAGTCTGGACCTGTAAA	-1.37
TAATCCTTTATGTAGTCTGGAC	-0.844
TTATATTTTGCTGGCAAGCTTC	-1.08
TAGGTGGTTTGGAAGCTCTTGG	-0.261

What follows are sequences tested against C5AR1 in the same assay as above. Details: shRNA.

Sequence	sensor-assay potency score (higher = more potent)
TTAACTCACTTACAAGAGCTTA	-0.512
TAAGGTAACACCATCCCACGAA	0.399
TAAACACCAGCAGAAAGCGGTC	-1.02
TTGAGTGTCTTGGTGGACCGCG	0.0393
TGAAAGTGTAACAAATCGTGAG	0.282
TCTTCAGTCAACACGTTCCGGA	-0.631
TAGAAGTTTTATCCACAGGGGT	-0.173
ATAGTGTCCACTGTGGAGCGCG	-0.598
TTTGTCGTGGCTGTAGTCCACG	-0.519
